# Calls of active or inactive are those of the source. How the source made its calls: active means hit-call score of the fitted dose curve at least 0.9, where 1 is the maximum; inactive means score below 0.9.
# Tests used:
# [1] = ATG_CRE_CIS: Attagene CIS-FACTORIAL HepG2 Assay for human cAMP Responsive Element (CRE) binding protein 3 (AID 2282926); settings: HepG2 CRE cis-reporter, Attagene multiplexed mRNA; actives raise or lower the signal
# Procedure, shortened: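 Readout: fluorescently labelled reporter transcripts resolved by capillary electrophoresis after RT-PCR, taken 24 h post-dosing in transfected HepG2. Endogenous transcription factor activity drives each cis-element reporter; gain or loss of signal fitted relative to DMSO control.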
# [2] = biological target: CCAAT/enhancer-binding protein beta (Homo sapiens) (UniProt P17676); assay: ATG_C_EBP_CIS: Attagene CIS-FACTORIAL HepG2 Assay for human CCAAT/Enhancer Binding Protein (C/EBP) beta (AID 2282927); settings: HepG2 Attagene cis-factorial transcription factor reporter; actives raise or lower the signal
# CCAAT/enhancer-binding protein beta (Homo sapiens), sequence (P17676 whole entry, looked up): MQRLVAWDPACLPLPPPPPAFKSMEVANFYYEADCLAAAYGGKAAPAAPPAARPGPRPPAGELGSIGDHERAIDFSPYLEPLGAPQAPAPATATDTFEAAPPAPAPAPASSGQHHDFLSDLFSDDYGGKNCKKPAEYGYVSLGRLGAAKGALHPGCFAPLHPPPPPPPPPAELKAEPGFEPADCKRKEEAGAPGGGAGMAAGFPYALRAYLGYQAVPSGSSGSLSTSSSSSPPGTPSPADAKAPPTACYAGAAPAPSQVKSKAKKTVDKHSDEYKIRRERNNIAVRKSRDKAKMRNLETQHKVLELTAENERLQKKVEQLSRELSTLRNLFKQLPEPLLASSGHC
# Procedure, shortened: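 Following a 24 h incubation with test chemical, transfected HepG2 cells yielded RNA whose reporter transcripts were quantified by RT-PCR and fluorescent capillary electrophoresis, with DMSO serving as baseline for bidirectional fitting.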
# [3] = ATG_CMV_CIS: Attagene CIS-FACTORIAL HepG2 Assay for human CMV (Internal Marker) (AID 2282928); settings: HepG2 CMV promoter reporter, transcription factor profiling; actives raise or lower the signal;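 further: endpoint acts as a background internal control marker rather than a target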
# Procedure, shortened: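 Reporter transcripts from transfected HepG2 cells are isolated after 24 h of chemical dosing, reverse-transcribed and amplified. Fragments labeled with 6-FAM are cut with HpaI and quantified by capillary electrophoresis; DMSO defines baseline.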
# [4] = ATG_DR4_LXR_CIS: Attagene CIS-FACTORIAL HepG2 Assay for human Liver X Receptor (LXR), DR4 submotif (AID 2282929); settings: HepG2 Attagene DR4 cis-reporter, mRNA transcription; actives raise or lower the signal
# Procedure, shortened: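 HepG2 cells transiently transfected with cis-promoter-driven multiplexed reporter units (DR4 element) were dosed for 24 h. Reporter mRNA was quantified by RT-PCR, fluorescent primer extension, HpaI digestion and capillary electrophoresis; bidirectional fitting versus DMSO baseline.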
# [5] = ATG_AP_1_CIS: Attagene CIS-FACTORIAL HepG2 Assay for human Activator Protein 1 (AP-1) (AID 2282931); settings: HepG2 Attagene cis-factorial AP-1 reporter mRNA; actives raise or lower the signal
# Procedure, shortened: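 HepG2 cells transiently transfected with cis-element-driven multiplex reporter units; 24 h compound exposure. Reporter mRNA quantified by RT-PCR, FAM-labelled fragments resolved by capillary electrophoresis; bidirectional fit versus DMSO baseline.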
# [6] = ATG_AP_2_CIS: Attagene CIS-FACTORIAL HepG2 Assay for human Activator Protein 2 (AP-2) (AID 2282932); settings: HepG2 AP-2 cis-reporter, Attagene transcription factor profiling; actives raise or lower the signal
# Procedure, shortened: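 Cells (HepG2) transfected with promoter-driven reporter constructs, treated 24 h. Total RNA reverse-transcribed, reporter cDNA PCR-amplified, FAM-labelled by primer extension, digested, resolved by capillary electrophoresis. Activity fitted both directions versus DMSO.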
# [7] = ATG_BRE_CIS: Attagene CIS-FACTORIAL HepG2 Assay for human Bone Morphogenetic Protein (BMP) Response Element (BRE) (AID 2282933); settings: HepG2 BMP response element reporter, Attagene transcription factor profiling; actives raise or lower the signal
# Procedure, shortened: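 Endogenous transcription factor activity read in transiently transfected HepG2 cells after 24 h chemical exposure. Bidirectional curve fitting against DMSO; readout is reporter transcript level by RT-PCR with capillary electrophoresis of labelled products.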
# [8] = biological target: Transcription factor E2F1 (Homo sapiens) (UniProt Q01094); assay: ATG_E2F_CIS: Attagene CIS-FACTORIAL HepG2 Assay for human E2F Transcription Factor 1 (AID 2282935); settings: HepG2 Attagene cis-reporter, E2F reporter RNA transcripts; actives raise or lower the signal
# Transcription factor E2F1 (Homo sapiens), sequence (Q01094 whole entry, looked up): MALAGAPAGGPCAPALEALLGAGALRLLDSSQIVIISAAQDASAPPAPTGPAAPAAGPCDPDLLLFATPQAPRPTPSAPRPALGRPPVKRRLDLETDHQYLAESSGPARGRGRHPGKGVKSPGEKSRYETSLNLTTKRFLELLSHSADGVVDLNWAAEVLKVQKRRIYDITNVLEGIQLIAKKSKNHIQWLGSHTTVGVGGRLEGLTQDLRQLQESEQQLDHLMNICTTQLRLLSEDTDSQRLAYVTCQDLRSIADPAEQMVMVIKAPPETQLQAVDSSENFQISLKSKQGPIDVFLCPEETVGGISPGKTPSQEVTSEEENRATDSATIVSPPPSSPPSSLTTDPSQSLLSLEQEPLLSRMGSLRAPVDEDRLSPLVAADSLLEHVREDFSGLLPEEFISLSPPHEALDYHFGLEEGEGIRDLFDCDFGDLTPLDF
# Procedure, shortened: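 First, HepG2 cells were transfected with reporter transcription units. Next, they were dosed for 24 h. Then RNA was isolated, converted to cDNA, PCR-amplified, FAM-labeled, HpaI-digested and analyzed by capillary electrophoresis.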
# [9] = ATG_E_Box_CIS: Attagene CIS-FACTORIAL HepG2 Assay for human Enhancer Box (E-box) (AID 2282936); settings: HepG2 E-box cis-reporter transcription, actives raise or lower the signal
# Procedure, shortened: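 Endogenous transcription factor activity was sensed in human HepG2 liver cells through transfected cis-promoter reporter units. After 24 h of dosing, total RNA was reverse-transcribed and reporter cDNA resolved by capillary electrophoresis.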
# [10] = ATG_M_61_CIS: Attagene CIS-FACTORIAL HepG2 Assay for M61 Transcription Factor (Internal Marker) (AID 2282937); settings: HepG2 Attagene CIS-FACTORIAL M61 internal marker reporter; actives raise or lower the signal
# Procedure, shortened: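 HepG2 cells transiently transfected with cis-element-driven multiple reporter transcription units, dosed for 24 h. Reporter mRNA measured by RT-PCR, 6-FAM primer-extension labelling, HpaI digestion and capillary electrophoresis; bidirectional fit versus DMSO baseline.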
# [11] = ATG_EGR_CIS: Attagene CIS-FACTORIAL HepG2 Assay for human Early Growth Response 1 (EGR1) (AID 2282938); settings: HepG2 Attagene CIS-FACTORIAL EGR reporter mRNA; actives raise or lower the signal
# Procedure, shortened: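 HepG2 cells transiently transfected with cis-promoter-driven multiplexed reporter transcription units; reporter mRNA measured 24 h after compound dosing by RT-PCR, 6-FAM primer extension, HpaI digestion and capillary electrophoresis. Bidirectional fit versus DMSO baseline.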
# [12] = ATG_M_19_CIS: Attagene CIS-FACTORIAL HepG2 Assay for M19 Transcription Factor (Internal Marker) (AID 2282939); settings: HepG2 Attagene CIS-FACTORIAL M19 internal marker reporter; actives raise or lower the signal
# Procedure, shortened: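 Internal marker readout, fitted in both directions against DMSO, from HepG2 cells carrying transfected cis-element reporter constructs; RT-PCR and capillary electrophoresis of reporter mRNA after 24 h exposure.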
# [13] = ATG_ERE_CIS: Attagene CIS-FACTORIAL HepG2 Assay for Estrogen Response Element (ERE) (AID 2282940); settings: HepG2 ERE cis-reporter, Attagene RNA transcript; actives raise or lower the signal
# Procedure, shortened: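 After 24 h compound treatment, RNA from transfected HepG2 cells was reverse-transcribed, reporter cDNA PCR-amplified, FAM-labelled, HpaI-cut and resolved by capillary electrophoresis. ERE-driven cis reporter transcripts reflect endogenous factors; gain or loss scored against DMSO.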
# [14] = ATG_Ets_CIS: Attagene CIS-FACTORIAL HepG2 Assay for human Erythroblast Transformation Specific (ETS) (AID 2282941); settings: HepG2 ETS cis-reporter transcription, actives raise or lower the signal
# Procedure, shortened: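 Bidirectional fit versus DMSO of reporter mRNA signal, detected by RT-PCR and capillary electrophoresis in HepG2 cells transiently transfected with cis-element reporters and dosed 24 h.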
# [15] = biological target: Hepatocyte nuclear factor 3-beta (Homo sapiens) (UniProt Q9Y261); assay: ATG_FoxA2_CIS: Attagene CIS-FACTORIAL HepG2 Assay for human Forkhead box A2 (FOXA2) (AID 2282942); settings: HepG2 cis-reporter transcription factor activity, 24 h; actives raise or lower the signal
# Hepatocyte nuclear factor 3-beta (Homo sapiens), sequence (Q9Y261 whole entry, looked up): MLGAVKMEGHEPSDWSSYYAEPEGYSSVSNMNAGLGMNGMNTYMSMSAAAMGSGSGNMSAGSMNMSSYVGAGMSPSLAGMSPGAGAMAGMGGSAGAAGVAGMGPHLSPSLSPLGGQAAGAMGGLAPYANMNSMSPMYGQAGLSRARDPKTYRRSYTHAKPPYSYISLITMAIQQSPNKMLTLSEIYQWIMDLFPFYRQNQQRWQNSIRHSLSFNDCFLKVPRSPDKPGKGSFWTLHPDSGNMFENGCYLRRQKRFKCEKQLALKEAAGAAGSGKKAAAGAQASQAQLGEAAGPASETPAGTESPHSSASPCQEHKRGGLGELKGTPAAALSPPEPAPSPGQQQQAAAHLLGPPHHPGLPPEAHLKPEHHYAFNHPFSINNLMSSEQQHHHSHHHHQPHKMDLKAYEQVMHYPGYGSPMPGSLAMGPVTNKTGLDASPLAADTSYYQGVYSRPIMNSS
# Procedure, shortened: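 HepG2 cells transiently transfected with multiple cis-regulated reporter transcription units, dosed for 24 h. Reporter mRNA measured by RT-PCR, 6-FAM labelling, HpaI digestion and capillary electrophoresis; bidirectional fitting against DMSO baseline.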
# [16] = ATG_FoxO_CIS: Attagene CIS-FACTORIAL HepG2 Assay for human Forkhead box O (FoxO) (AID 2282943); settings: HepG2 Attagene cis-reporter, FoxO element, mRNA; actives raise or lower the signal
# Procedure, shortened: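 Values reflect reporter mRNA induction or loss in HepG2 cells 24 h post-dosing, fitted bidirectionally with DMSO as negative control and baseline. Detection used RT-PCR and fluorescence capillary electrophoresis.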
# [17] = ATG_GATA_CIS: Attagene CIS-FACTORIAL HepG2 Assay for human GATA Binding Protein (AID 2282944); settings: HepG2 GATA cis-element reporter, Attagene multiplex mRNA; actives raise or lower the signal
# Procedure, shortened: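 Reporter transcripts from a GATA cis-regulated unit, among multiplexed reporters in transfected HepG2 cells, were measured by RT-PCR with capillary electrophoresis after 24 h dosing. Induction or loss scored relative to DMSO.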
# [18] = ATG_GLI_CIS: Attagene CIS-FACTORIAL HepG2 Assay for human Zinc Finger Protein GLI1 (AID 2282945); settings: HepG2, Attagene cis-factorial reporter mRNA, GLI element; actives raise or lower the signal
# Procedure, shortened: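 HepG2 cells transiently transfected with cis-promoter multiplexed reporter units report endogenous transcription factor activity. After 24 h chemical exposure, reporter mRNA was quantified by RT-PCR, 6-FAM labelling, HpaI digestion and capillary electrophoresis, with bidirectional fitting against DMSO.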
# [19] = biological target: Aryl hydrocarbon receptor (Homo sapiens) (UniProt P35869); assay: ATG_Ahr_CIS: Attagene CIS-FACTORIAL HepG2 Assay for human Aryl Hydrocarbon Receptor (Ahr) (AID 2282930); settings: HepG2 AhR cis-factorial reporter transcription; actives raise or lower the signal
# Aryl hydrocarbon receptor (Homo sapiens), sequence (P35869 whole entry, looked up): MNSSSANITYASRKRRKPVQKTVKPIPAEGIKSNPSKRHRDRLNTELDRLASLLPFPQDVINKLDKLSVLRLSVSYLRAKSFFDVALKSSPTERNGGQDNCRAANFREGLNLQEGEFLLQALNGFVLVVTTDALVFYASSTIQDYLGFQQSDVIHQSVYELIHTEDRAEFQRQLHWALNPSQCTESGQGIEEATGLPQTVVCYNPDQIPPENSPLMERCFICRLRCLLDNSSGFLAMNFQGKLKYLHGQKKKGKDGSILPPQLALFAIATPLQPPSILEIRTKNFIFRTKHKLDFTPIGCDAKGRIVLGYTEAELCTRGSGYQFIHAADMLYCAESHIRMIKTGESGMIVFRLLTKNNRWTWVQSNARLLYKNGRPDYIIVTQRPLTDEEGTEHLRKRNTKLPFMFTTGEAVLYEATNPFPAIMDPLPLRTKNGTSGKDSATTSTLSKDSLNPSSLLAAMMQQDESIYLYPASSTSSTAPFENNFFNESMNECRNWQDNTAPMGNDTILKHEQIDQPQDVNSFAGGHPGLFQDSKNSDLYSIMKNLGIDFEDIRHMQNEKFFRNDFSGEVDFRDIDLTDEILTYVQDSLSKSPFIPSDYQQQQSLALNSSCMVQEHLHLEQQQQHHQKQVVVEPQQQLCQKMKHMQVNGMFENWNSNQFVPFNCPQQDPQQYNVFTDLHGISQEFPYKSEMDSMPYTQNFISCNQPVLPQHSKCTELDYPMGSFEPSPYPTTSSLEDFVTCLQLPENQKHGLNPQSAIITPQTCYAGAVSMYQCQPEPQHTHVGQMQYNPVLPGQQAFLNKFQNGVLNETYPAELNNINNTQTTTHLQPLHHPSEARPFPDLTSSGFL
# Procedure, shortened: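 Values derive from bidirectional fitting against DMSO negative control. Underlying signal: cis-element reporter mRNA in transiently transfected HepG2, harvested 24 h post-dose and measured by RT-PCR plus capillary electrophoresis.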
compound,measurement,setting,value
C[C@H]1O[C@@H](O[C@H]2[C@@H](O)C[C@H](O[C@H]3[C@@H](O)C[C@H](O[C@H]4CC[C@@]5(C)[C@H](CC[C@@H]6[C@@H]5CC[C@]5(C)[C@@H](C7=CC(=O)OC7)CC[C@]65O)C4)O[C@@H]3C)O[C@@H]2C)C[C@H](O)[C@@H]1O,outcome,[1],inactive
same,AC50,[2],2.99 µM (active)
same,outcome,[3],inactive
same,AC50,[4],0.0564 µM (active)
same,AC50,[5],13.6 µM (active)
same,AC50,[6],0.141 µM (active)
same,outcome,[7],inactive
same,outcome,[8],inactive
same,outcome,[9],inactive
same,outcome,[10],inactive
same,AC50,[11],0.65 µM (active)
same,outcome,[12],inactive
same,outcome,[13],inactive
same,AC50,[14],0.0564 µM (active)
same,outcome,[15],inactive
same,AC50,[16],0.472 µM (active)
same,AC50,[17],0.131 µM (active)
same,outcome,[18],inactive
CCOP(=S)(OCC)Oc1nc(Cl)c(Cl)cc1Cl,outcome,[1],inactive
same,outcome,[2],inactive
same,AC50,[3],26.1 µM (active)
same,AC50,[4],27.4 µM (active)
same,AC50,[19],2.35 µM (active)
same,AC50,[5],46.2 µM (active)
same,outcome,[6],inactive
same,AC50,[7],65.5 µM (active)
same,AC50,[8],48.6 µM (active)
same,outcome,[9],inactive
same,outcome,[11],inactive
same,outcome,[12],inactive
same,outcome,[14],inactive
same,outcome,[15],inactive
same,outcome,[16],inactive
same,outcome,[17],inactive
same,AC50,[18],71.9 µM (active)
CC(=O)OC(c1ccccc1)C(Cl)(Cl)Cl (stereo not given),outcome,[1],inactive
same,outcome,[2],inactive
same,outcome,[3],inactive
same,outcome,[4],inactive
same,outcome,[5],inactive
same,outcome,[6],inactive
same,outcome,[7],inactive
same,outcome,[8],inactive
same,outcome,[9],inactive
same,outcome,[11],inactive
same,AC50,[13],73.8 µM (active)
same,outcome,[14],inactive
same,outcome,[15],inactive
same,outcome,[16],inactive
same,outcome,[17],inactive
same,outcome,[18],inactive
Nc1cccc(Cl)c1,outcome,[1],inactive
same,outcome,[2],inactive
same,outcome,[3],inactive
same,outcome,[4],inactive
same,outcome,[19],inactive
same,outcome,[5],inactive
same,outcome,[7],inactive
same,outcome,[8],inactive
same,outcome,[9],inactive
same,outcome,[11],inactive
same,outcome,[12],inactive
same,outcome,[13],inactive
same,outcome,[14],inactive
same,outcome,[15],inactive
same,outcome,[16],inactive
same,outcome,[17],inactive
O=S(=O)(c1ccc(Cl)cc1)c1ccc(Cl)cc1,outcome,[1],inactive
same,outcome,[2],inactive
same,AC50,[3],16.5 µM (active)
same,outcome,[4],inactive
same,outcome,[19],inactive
same,AC50,[5],35.8 µM (active)
same,outcome,[7],inactive
same,outcome,[8],inactive
same,outcome,[9],inactive
same,outcome,[10],inactive
same,outcome,[11],inactive
same,outcome,[12],inactive
same,outcome,[13],inactive
same,outcome,[14],inactive
same,outcome,[15],inactive
same,outcome,[16],inactive
same,outcome,[17],inactive
same,outcome,[18],inactive

# Reference: PubChem BioAssay (EPA / NIEHS)
